Drawing on PubChem BioAssay, this text covers composite z-score and z-score for 13 molecules.

Assay [1] is described as follows: binders of probe aFSTL3 on microarray, primary screen, stem cell growth factor project, biochemical, small-molecule microarray, fluorescence 635/667 (AID 1064).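 Also: measures binding of the biotinylated anti-FSTL3 antibody to printed compounds.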 Particulars: higher = more signal.
The nature of assay [2]: binders from COS7 lysate, DM2A8 probe, primary screen, torsin A project, cell lysate, small-molecule microarray, fluorescence 635/667 (AID 1065). Particulars: higher = more signal, COS7 lysate expressing mutant human TOR1A.
Assay [3] can be described thus: binders of probe aFGF2 on microarray, primary screen, stem cell growth factor project, biochemical, small-molecule microarray, fluorescence 635/667 (AID 1067).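 Also: measures binding of biotinylated aFGF2 protein to printed compounds on slides; z-score merges feature fluorescence and signal-to-noise across triplicate slides.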 The conditions noted are these: higher = more signal.
The nature of assay [4]: binders of probe aFGF10 on microarray, primary screen, stem cell growth factor project, biochemical, small-molecule microarray, fluorescence 635/667 (AID 1071).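 Also: score merges 667 nm spot intensity and signal to noise from triplicate slides.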 The conditions noted are these: higher = more signal.
The target in assay [5] is Neurogenic locus notch homolog protein 2 (Homo sapiens) (UniProt Q04721). Put plainly: Notch2 binders on small-molecule microarrays, primary screen, biochemical, small-molecule microarray, 635 nm fluorescence, stem cell growth factors (AID 1073). Particulars: Notch2 binding, higher = more signal.
Assay [6] deals with Pro-neuregulin-1, membrane-bound isoform (Homo sapiens) (UniProt Q02297). Put plainly: NRG1 binders on small-molecule microarrays, primary screen, psychiatric disease protein project, biochemical, small-molecule microarray, fluorescence 635/667 (AID 1075).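 Also: score combines 667 nm spot fluorescence with signal to noise.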 Particulars: NRG1 binding, 635 nm fluorescence, higher = more signal.
Assay [7] deals with Neuregulin-1 EGF-like domain. Kind of assay: binders of neuregulin-1 EGF-like domain, primary screen, biochemical, small-molecule microarray, 635 nm fluorescence (AID 1081).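 Also: binding of the protein to compounds printed on small-molecule microarray slides.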 Particulars: small-molecule microarray binding, higher = more signal.
Assay [8] can be described thus: FRG1 promoter luciferase signal modulators, primary screen, FRG1 inhibition for FSHD, cell-based, C2C12 myotubes, firefly/Renilla luciferase, luminescence (AID 1084). Particulars: higher = more signal, called active from +8 up or from −8 down.
Assay [9] is described as follows: binders of probe aFST on microarray, primary screen, stem cell growth factor project, biochemical, small-molecule microarray, fluorescence 635/667 (AID 1086).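 Also: score merges 667 nm fluorescence with signal-to-noise of each printed compound spot.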 Particulars: higher = more signal.
Assay [10] is described as follows: binders of probe aHhip on microarray, primary screen, stem cell growth factor project, biochemical, small-molecule microarray, fluorescence 635/667 (AID 1087).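 Also: score merges spot fluorescence at 667nm with spot signal to noise ratio.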 The conditions noted are these: higher = more signal.

Calls of active or inactive are those of the source.

Sequence of Pro-neuregulin-1, membrane-bound isoform (Homo sapiens) (Q02297 whole entry, looked up, the tested form may be a part, canonical isoform): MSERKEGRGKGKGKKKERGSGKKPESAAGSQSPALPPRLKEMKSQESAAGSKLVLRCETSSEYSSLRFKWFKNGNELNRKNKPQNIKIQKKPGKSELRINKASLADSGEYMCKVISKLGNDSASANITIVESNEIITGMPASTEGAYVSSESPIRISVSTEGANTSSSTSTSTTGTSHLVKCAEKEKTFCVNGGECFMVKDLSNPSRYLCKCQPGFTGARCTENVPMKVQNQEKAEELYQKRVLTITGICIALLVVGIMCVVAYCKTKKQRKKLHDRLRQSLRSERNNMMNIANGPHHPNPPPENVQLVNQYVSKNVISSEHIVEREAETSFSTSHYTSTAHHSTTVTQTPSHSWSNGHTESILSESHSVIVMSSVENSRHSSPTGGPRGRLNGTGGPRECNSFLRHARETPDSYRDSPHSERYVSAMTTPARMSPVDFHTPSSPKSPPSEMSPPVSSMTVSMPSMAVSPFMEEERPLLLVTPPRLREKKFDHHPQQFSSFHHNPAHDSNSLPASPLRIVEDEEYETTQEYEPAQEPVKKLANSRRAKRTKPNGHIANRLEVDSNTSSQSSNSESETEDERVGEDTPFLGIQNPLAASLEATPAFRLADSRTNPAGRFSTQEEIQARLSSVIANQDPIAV
Sequence of Neurogenic locus notch homolog protein 2 (Homo sapiens) (Q04721 whole entry, looked up, canonical isoform): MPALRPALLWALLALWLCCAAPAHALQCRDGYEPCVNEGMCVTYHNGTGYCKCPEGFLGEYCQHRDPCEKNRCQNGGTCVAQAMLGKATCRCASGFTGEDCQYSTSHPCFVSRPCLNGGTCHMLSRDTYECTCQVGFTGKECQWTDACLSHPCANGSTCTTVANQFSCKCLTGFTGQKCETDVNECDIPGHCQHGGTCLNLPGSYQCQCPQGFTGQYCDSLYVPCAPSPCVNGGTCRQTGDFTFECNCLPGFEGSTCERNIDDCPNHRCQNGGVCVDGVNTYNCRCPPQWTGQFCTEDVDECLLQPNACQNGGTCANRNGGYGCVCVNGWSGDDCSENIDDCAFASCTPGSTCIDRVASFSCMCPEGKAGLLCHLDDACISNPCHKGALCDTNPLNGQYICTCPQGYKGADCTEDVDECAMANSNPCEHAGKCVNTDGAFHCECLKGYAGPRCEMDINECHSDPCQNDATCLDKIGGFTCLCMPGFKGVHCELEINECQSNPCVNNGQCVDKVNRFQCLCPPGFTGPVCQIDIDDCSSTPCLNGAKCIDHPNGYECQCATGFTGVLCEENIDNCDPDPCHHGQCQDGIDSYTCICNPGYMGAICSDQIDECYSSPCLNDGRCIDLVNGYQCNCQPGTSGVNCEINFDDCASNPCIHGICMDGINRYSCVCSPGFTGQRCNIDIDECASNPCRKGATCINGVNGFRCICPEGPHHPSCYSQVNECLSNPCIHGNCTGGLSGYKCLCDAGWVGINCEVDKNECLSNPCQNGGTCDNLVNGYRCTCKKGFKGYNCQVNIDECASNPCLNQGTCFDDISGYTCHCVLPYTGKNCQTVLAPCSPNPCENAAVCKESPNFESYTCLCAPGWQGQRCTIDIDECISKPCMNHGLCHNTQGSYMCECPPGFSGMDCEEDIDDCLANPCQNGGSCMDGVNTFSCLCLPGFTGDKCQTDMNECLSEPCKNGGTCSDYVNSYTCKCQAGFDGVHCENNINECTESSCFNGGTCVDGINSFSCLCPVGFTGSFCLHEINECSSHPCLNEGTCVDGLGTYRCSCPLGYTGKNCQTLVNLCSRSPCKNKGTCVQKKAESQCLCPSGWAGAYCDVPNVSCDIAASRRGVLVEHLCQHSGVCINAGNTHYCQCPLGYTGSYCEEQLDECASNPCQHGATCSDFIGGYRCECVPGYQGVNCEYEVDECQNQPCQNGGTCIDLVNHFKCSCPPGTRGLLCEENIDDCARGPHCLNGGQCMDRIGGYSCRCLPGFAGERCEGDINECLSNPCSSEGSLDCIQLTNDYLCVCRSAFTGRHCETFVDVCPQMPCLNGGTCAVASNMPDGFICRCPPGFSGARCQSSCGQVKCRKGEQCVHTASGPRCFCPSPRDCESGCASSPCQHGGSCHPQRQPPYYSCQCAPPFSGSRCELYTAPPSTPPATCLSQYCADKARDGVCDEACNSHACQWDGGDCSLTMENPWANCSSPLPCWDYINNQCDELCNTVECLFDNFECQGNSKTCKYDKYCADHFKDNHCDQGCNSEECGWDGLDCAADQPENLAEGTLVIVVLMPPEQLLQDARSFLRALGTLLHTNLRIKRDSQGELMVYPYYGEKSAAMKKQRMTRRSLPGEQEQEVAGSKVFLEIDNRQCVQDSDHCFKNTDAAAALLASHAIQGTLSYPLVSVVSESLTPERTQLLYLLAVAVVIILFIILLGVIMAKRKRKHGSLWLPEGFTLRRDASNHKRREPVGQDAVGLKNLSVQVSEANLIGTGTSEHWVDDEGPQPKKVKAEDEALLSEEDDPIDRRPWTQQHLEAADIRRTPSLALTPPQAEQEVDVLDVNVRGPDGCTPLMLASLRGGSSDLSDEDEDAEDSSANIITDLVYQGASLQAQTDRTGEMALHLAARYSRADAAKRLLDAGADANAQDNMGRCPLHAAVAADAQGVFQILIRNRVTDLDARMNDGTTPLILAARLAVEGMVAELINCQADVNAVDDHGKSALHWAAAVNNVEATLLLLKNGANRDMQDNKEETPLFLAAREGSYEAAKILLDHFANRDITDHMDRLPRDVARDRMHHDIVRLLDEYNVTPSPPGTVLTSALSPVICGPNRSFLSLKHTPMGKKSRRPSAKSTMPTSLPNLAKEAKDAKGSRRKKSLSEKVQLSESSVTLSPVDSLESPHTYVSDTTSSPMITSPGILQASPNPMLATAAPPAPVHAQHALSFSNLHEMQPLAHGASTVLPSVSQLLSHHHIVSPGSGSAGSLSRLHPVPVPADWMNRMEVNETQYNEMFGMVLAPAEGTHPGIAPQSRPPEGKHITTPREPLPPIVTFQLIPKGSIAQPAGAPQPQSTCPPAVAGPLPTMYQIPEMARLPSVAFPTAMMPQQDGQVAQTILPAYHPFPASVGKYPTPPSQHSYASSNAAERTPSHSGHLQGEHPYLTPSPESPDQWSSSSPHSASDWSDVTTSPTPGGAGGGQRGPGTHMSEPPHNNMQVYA

On to `C=CC[C@@]1(C(=O)OC)N=C(c2ccc(OCCCO)cc2)O[C@@H]1c1ccccc1N=[N+]=[N-]`, for which the composite z-score was 0.172 in assay [1]; -0.0701 in assay [2]; 0.0555 in assay [3]; 0.256 in [4]; 1.47 in [5]; 1.49 in [6]. In addition, the composite z-score in assay [7] worked out at 1.44; in assay [9] it was 0.587; in assay [10], 0.154. Moreover, the z-score in assay [8] is 1.54 (inactive).

`O=C1NC(=O)C2C1C=CC(C(O)c1ccc(B(O)O)cc1)N2Nc1ccc(Cl)cc1Cl` (stereo not given): the composite z-score in assay [1] was -0.144; in assay [2], -0.397; in [3], -0.0095; in assay [4] it was 0.454; in [5], 1.11; in assay [6], 1.16. For the same molecule, the composite z-score in [7] is 0.955; in [9] it was 0.514; in assay [10] it was -0.0645. Besides, in assay [8], the z-score is 0.402 (inactive).

On to `NC(=O)N1C(=O)C2C(C1=O)C1C=C(CCCO)C2C(c2ccc(CN3CCCC3)cc2)N1Cc1sc2ccccc2c1Cl` (stereo not given), for which the composite z-score in assay [1] was -0.161; in [2], 0.224; in assay [3] it was -0.0867; in assay [4], 0.0718; in assay [5], 0.0517; in [6], 0.0965. In addition, the composite z-score in assay [7] is 0.834; in [9], -0.835; in assay [10], -0.323. In assay [8], the z-score was -0.824 (inactive).

As to `COc1ccc(NN2C(C(O)c3ccc(I)cc3)C=CC3C(=O)N(C4CCCCC4)C(=O)C32)cc1` (stereo not given), the composite z-score in assay [1] was 0.0109; in assay [2] it was 0.813; in assay [3], -0.0024; in assay [4], 0.896; in [5] it was 1.39; in [6], 1.02. In addition, the results for the composite z-score in assay [7], in assay [9] and in assay [10] were 1.04, 1.61 and 0.245, respectively. For the same molecule, in [8], the z-score was -0.21 (inactive).

`COc1ccc([Si](C)(C)[C@@H]2[C@@H](CC(=O)N3CCC[C@H]3CO)O[C@]3(C(=O)N(Cc4ccc(N5CCOC5=O)cc4)c4ccccc43)[C@H]2C)cc1`: the composite z-score in assay [1] is -0.29; in [2], 0.59; in [3], -0.155; in assay [4], -0.0087; in [5], 0.01; in [6], 0.717. Also, the composite z-score in assay [7] is 1.01; in assay [9], 0.138; in assay [10] it was -0.0994. For the same molecule, the z-score in assay [8] is -2.49 (inactive).

For `Cc1ccc(S[C@]2(C(=O)NCCCN(C)C)CC(=O)N(C3Cc4ccccc4C3)[C@@H]2c2ccc(CO)cc2I)cc1`, the composite z-score is 0.533 in assay [1]; -0.602 in assay [2]; -0.0281 in [3]; -0.25 in assay [4]; 0.0374 in [5]; 1.88 in assay [6]. Also, the composite z-score in assay [7] is 0.522; in [9], 0.404; in assay [10] it was -0.0373. Moreover, the z-score in assay [8] was -0.967 (inactive).

Regarding `COC(=O)[C@H](Cc1ccccc1)N1CC2=CCCC=C[C@@H]2[C@H]1[C@H](O)Cc1ccccc1`, the composite z-score is -0.22 in assay [1]; 0.0803 in assay [2]; -0.103 in assay [3]; 0.311 in [4]; -0.0146 in assay [5]; 0.112 in [6]. In addition, the results for the composite z-score in assay [7], in assay [9] and in assay [10] were 0.667, 0.0599 and -0.0427, respectively. The z-score in assay [8] was 0.569 (inactive).

`CC(C)C(CO)N1C(=O)[C@@H]2C3C(=O)OCCC/C=C\[C@H]3OC23C=CCN(Cc2ccccc2)C(=O)[C@@H]13` (stereo not given in full): the composite z-score in assay [1] was 0.598; in assay [2] it was -0.217; in [3], -0.0744; in [4] it was 0.648; in assay [5] it was -0.376; in assay [6], 1.43. Moreover, the values for the composite z-score in [7], in [9] and in [10] were 1.58, -0.406 and -0.134, respectively. The z-score in [8] was 0.597 (inactive).

Take `C#CCN1[C@@H](Cc2ccccc2)C(=O)O[C@H](Cc2ccccc2)[C@@H]1/C=C/C1CC1`: the composite z-score is -0.733 in assay [1]; 0.819 in assay [2]; -0.0807 in assay [3]; 0.289 in assay [4]; -0.271 in [5]; -0.151 in assay [6]. For the same molecule, the composite z-score in [7] amounted to 0.86; in [9], 0.426; in [10] it was 0.198. Further, the z-score in assay [8] was -3.46 (inactive).

Consider `COCCCNC(=O)[C@@]1(CCC(=O)OC(C)(C)C)COC(c2ccc(OCCCO)cc2)=N1`, for which the composite z-score is -0.0885 in assay [1]; 0.355 in assay [2]; -0.0659 in assay [3]; 0.611 in assay [4]; 0.844 in [5]; 1.63 in assay [6]. For the same molecule, the composite z-score is 1.21 in assay [7], 0.579 in assay [9] and -0.12 in assay [10]. Moreover, the z-score in assay [8] is -0.604 (inactive).

As for `COc1ccc([Si](C)(C)[C@H]2[C@H](CCO)O[C@@]3(C(=O)N(Cc4cccc(N(C=O)c5ccccc5)c4)c4ccccc43)[C@@H]2C)cc1`, the composite z-score in assay [1] was -0.364; in assay [2], 0.35; in assay [3], 0.0155; in assay [4], 1.09; in assay [5], 1.14; in [6], 0.97. Further, the composite z-score in assay [7] was 1.08; in [9], 0.638; in assay [10], -0.236. Besides, the z-score in assay [8] is -0.837 (inactive).

As to `O=C1C2C=CC(C(O)C3CCCCC3)N(n3cnnc3)C2C(=O)N1Cc1ccccc1` (stereo not given), the composite z-score is -0.0187 in assay [1]; 0.396 in assay [2]; 0.0498 in assay [3]; 0.792 in assay [4]; 0.884 in [5]; 1.07 in assay [6]. The composite z-score in assay [7] is 1.3; in [9], 1.47; in [10], -0.299. In addition, in assay [8], the z-score was 1.11 (inactive).

Take `O=C(NCC(O)CO)C1N=C(c2ccc(OCCCO)cc2)N(c2ccccc2)O1` (stereo not given): the composite z-score is -0.279 in [1]; 0.657 in [2]; 0.0073 in assay [3]; 0.643 in assay [4]; 0.575 in assay [5]; -0.168 in [6]. Moreover, the composite z-score was 0.462 in assay [7], -0.282 in assay [9] and 0.136 in assay [10]. The z-score in assay [8] is 3.24 (inactive).
